Assay results reported in PubChem BioAssay (NCATS).
Records with an inconclusive call do not appear. Active and inactive are the calls of the source. Unless noted, the call rests on the fitted dose curve; in most records, active means well fitted curve in the direction sought with a large enough effect; inconclusive means small, poorly fitted or top-dose-only effect, or another doubt; inactive means no such curve, though single readings can be large; an effect the other way counts as inactive or inconclusive.

Legend:
[1] = NS1 protein of Zika virus - qHTS assay to identify small molecule inhibitors in human HEK 293 cells (AID 1347053); further: series mostly up to about 46 µM; nearly all actives have a fitted effect of over 55% in size
In short: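 TR-FRET signal from two anti-ZIKV NS1 antibodies quantified NS1 in HEK 293 cells 24 h after MR766 infection at MOI = 0.5; compounds were added 1 h before virus. Uninfected cells and infected cells defined the NS1 normalization range.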

[2] = molecular target: T1, Tyrosine-protein phosphatase non-receptor type substrate 1 (Homo sapiens) + Leukocyte surface antigen CD47 (Homo sapiens) (UniProt P78324+Q08722); assay: CD47-SIRPalpha protein protein interaction - LANCE assay qHTS validation (AID 1347057; active means well fitted curve in the direction sought with a large enough effect in the signal ratio, with a control signal flat, not every such curve was filed as active; the % refers to the signal ratio; further: series mostly up to about 38 µM)
In short: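 Inhibition of soluble CD47/SIRPalpha ectodomain association by titrated compounds, measured as 665/615 nm time-resolved FRET ratio after sequential 30 min room-temperature incubations.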

[3] = molecular target: T1, Tyrosine-protein phosphatase non-receptor type substrate 1 (Homo sapiens) + Leukocyte surface antigen CD47 (Homo sapiens); assay: CD47-SIRPalpha protein protein interaction - HTRF assay qHTS validation (AID 1347058; active means well fitted curve in the direction sought with a large enough effect in the signal ratio, not every such curve was filed as active; the % refers to the signal ratio; further: series mostly up to about 38 µM)
In short: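 Soluble extracellular domains (6His-CD47, Avi-tag-biotinylated SIRPalpha) in PBS pH 7.4 with 0.05% IGEPAL CA-630. Compounds were preincubated 30 min at RT with CD47 and anti-His-Eu, then SIRPalpha and SAV-XL665 were added. TR-FRET 665/615 ratio.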

[4] = molecular target: T1, Tyrosine-protein phosphatase non-receptor type substrate 1 (Homo sapiens) + Leukocyte surface antigen CD47 (Homo sapiens); assay: CD47-SIRPalpha protein protein interaction - Alpha assay qHTS validation (AID 1347059);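 further: bead proximity luminescence from CD47 binding SIRPalpha after compound preincubation with SIRPalpha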
In short: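 AlphaScreen signal between CD47-His (12.5 nM) and biotin-SIRPalpha (25 nM) soluble extracellular domains, bead-captured via Ni-NTA and streptavidin. Compounds, in 7-point titrations, met SIRPalpha 30 min before CD47; PBS pH 7.4 with 0.05% IGEPAL.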

[5] = molecular target: Parathyroid hormone/parathyroid hormone-related peptide receptor (Homo sapiens) (UniProt Q03431); assay: qHTS for PTHR1 Agonists: Optimization Screen against the NCGC LOPAC library (AID 1347079);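 further: GloSensor cAMP luminescence in HEK-293 GP2 cells expressing human PTHR1 with IBMX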
In short: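 HEK-293 GP2 cells, PTHR1 + GloSensor cAMP; 3000 cells/well, o/n. Luciferin + IBMX 0.5mM each (stock), 1 hr 37C. Cpd titration, 1 hr 37C. Lum after 15 min RT. Ctrl M-PTH(1-15) top 10uM.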

[6] = molecular target: N-terminal Xaa-Pro-Lys N-methyltransferase 1 (Homo sapiens) (UniProt Q9BV86); assay: qHTS Assay for Inhibitors of N-terminal methyltransferase 1 (NTMT1): LOPAC validation of the NTMT1 SAHH-coupled ThioGlo3 Assay (AID 1347143);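 further: SAH from peptide methylation measured as thiol fluorescence via SAHH coupling and ThioGlo3; nearly all actives have a fitted effect of over 70% in size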; further: potency means the concentration at half of the fitted maximal effect
In short: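 NTMT1 125nM + cpds (various conc.), 1 min RT; add SAM 100uM/SAHH 10uM/ThioGlo3 15uM (addition mix). SAHH-coupled thiol detection, Ex340/Em450, t0 and 30 min RT; signal normalized to background. LOPAC 1280-cpd pilot.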

[7] = tested on: Zika virus NS2B-NS3 protease (unlinked); assay: Optimization of GU AMC qHTS for Zika virus inhibitors: Unlinked NS2B-NS3 protease assay (AID 1347151); further: nearly all actives have a fitted effect of over 80% in size; further: potency means the concentration at half of the fitted maximal effect
In short: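 Fluorescence read-out (340 nm ex / 450 nm em) of AMC peptide cleavage, taken immediately and after 15 min at room temperature (~20% conversion). Enzyme was the unlinked NS2B–NS3 complex at 25 nM in Tris pH 8.0 buffer.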

[8] = tested on: Zika virus NS2B-NS3 protease (linked construct); assay: Confirmatory screen NINDS AMC qHTS for Zika virus inhibitors (AID 1347152);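 further: AMC fluorescence gain from cleaved Bz-Nle-KRR-AMC substrate over 15 min; top concentration of the series differs between compounds; nearly all actives have a fitted effect of over 70% in size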
In short: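 Linked NS2B-NS3 1 nM, Tris pH 8.0/0.01% Tween 20; cpd 15 min RT dark; + Nle-KRR-AMC 10 µM (Km 18.3 µM); read 0 and 15 min, 340/450 nm; %inh vs controls, 4-param Hill.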

[9] = tested on: Zika virus NS2B-NS3 protease (unlinked complex); assay: Confirmatory screen GU AMC qHTS for Zika virus inhibitors (AID 1347153); further: nearly all actives have a fitted effect of over 70% in size
In short: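 Fluorescence change (ex 340/em 450 nm) over 15 min, ~20% substrate conversion, normalized to no-inhibitor and no-enzyme controls, then Hill-fitted. Unlinked protease at 25 nM; AMC peptide 10 µM.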

[10] = tested on: Zika virus NS2B-NS3 protease (linked construct); assay: 384 well plate NINDS Rhodamine confirmatory qHTS for Zika virus inhibitors (AID 1347164);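 further: fluorescence from protease cleavage of Ac-LKRR-rhodamine 110 substrate; potency means the concentration at half of the fitted maximal effect; nearly all actives have a fitted effect of over 65% in size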
In short: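 Fluorescence read at ex 485 nm/em 538 nm, 25 min after adding 10 microM Ac-LKRR-Rd substrate at room temperature in the dark; signal normalized to no-enzyme and no-inhibitor controls. Enzyme final 5, 30 or 60 nM; compounds, ~15 min preincubation.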

[11] = HepG2 cells viability qHTS for Zika virus inhibitors (AID 1347168)
In short: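 Luminescent ATP readout (CellTiter Glo) after 30 min at 37 degrees C gives viability; cells in DMEM + 4% FBS were treated 24 to 48 hours with compound, following overnight attachment.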

[12] = Tertiary RLuc qRT-PCR qHTS assay for Zika virus inhibitors (AID 1347169); further: nearly all actives have a fitted effect of over 55% in size; further: potency means the concentration at half of the fitted maximal effect
In short: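 Luminescence read-out: live-cell Renilla luciferase substrate applied to infected Vero cells, signal measured after 1-1.5 hrs. Cells had received compound before ZIKV-RLuc (Cambodian strain, MOI 1-2) infection and were incubated 48-72 hrs at 37 degrees C.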

[13] = Confirmatory screen NINDS Rhodamine qHTS for Zika virus inhibitors (AID 1347161);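 further: purified Zika NS2B-NS3 protease with linked NS2B cofactor domain and Rhodamine110 peptide substrate; series mostly up to about 110 µM; nearly all actives have a fitted effect of over 60% in size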
In short: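 Rhodamine110-peptide cleavage (1.5 µM substrate) by 25 nM linked NS2B-NS3 enzyme at pH 8.0 (Tris, Tween 20), after 15 min RT preincubation with compounds; 15-min fluorescence change normalized to controls and Hill-fitted.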

[14] = tested on: Zika virus NS2B-NS3 protease; assay: Primary screen GU AMC qHTS for Zika virus inhibitors (AID 1347154); further: nearly all actives have a fitted effect of over 70% in size
In short: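 Fluorogenic AMC-substrate cleavage by noncovalent NS2B-NS3 protease complex (25 nM, pH 8.0 Tris buffer with Tween 20) followed for 15 minutes at room temperature (~20% conversion). Percent inhibition from ex340/em450 signal change, fitted by 4-parameter Hill equation.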

Measured: Potency

T1 sequence (P78324 whole entry, looked up, the tested form may be a part): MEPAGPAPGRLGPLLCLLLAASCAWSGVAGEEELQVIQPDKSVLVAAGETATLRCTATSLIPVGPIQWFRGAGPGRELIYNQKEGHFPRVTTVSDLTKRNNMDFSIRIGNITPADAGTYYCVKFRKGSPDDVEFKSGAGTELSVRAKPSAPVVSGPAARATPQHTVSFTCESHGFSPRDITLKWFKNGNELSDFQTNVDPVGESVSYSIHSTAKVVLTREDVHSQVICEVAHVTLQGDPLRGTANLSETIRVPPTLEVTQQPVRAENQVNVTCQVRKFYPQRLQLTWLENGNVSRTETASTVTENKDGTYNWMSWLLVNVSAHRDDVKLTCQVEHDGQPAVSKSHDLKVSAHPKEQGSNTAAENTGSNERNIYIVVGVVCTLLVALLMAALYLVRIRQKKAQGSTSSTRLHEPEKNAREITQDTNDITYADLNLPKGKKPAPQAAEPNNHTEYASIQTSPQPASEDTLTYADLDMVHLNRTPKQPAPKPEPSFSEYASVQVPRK
T1 sequence (Q08722 whole entry, looked up, the tested form may be a part): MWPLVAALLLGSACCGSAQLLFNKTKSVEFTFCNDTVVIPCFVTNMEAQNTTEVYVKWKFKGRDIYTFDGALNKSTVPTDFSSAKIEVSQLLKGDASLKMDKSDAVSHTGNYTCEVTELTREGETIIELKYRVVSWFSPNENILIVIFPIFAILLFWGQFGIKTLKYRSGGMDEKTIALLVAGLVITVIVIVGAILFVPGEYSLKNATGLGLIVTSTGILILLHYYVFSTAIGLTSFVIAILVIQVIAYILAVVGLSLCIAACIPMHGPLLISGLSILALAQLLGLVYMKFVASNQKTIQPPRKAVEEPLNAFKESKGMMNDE
Parathyroid hormone/parathyroid hormone-related peptide receptor (Homo sapiens), sequence (Q03431 whole entry, looked up): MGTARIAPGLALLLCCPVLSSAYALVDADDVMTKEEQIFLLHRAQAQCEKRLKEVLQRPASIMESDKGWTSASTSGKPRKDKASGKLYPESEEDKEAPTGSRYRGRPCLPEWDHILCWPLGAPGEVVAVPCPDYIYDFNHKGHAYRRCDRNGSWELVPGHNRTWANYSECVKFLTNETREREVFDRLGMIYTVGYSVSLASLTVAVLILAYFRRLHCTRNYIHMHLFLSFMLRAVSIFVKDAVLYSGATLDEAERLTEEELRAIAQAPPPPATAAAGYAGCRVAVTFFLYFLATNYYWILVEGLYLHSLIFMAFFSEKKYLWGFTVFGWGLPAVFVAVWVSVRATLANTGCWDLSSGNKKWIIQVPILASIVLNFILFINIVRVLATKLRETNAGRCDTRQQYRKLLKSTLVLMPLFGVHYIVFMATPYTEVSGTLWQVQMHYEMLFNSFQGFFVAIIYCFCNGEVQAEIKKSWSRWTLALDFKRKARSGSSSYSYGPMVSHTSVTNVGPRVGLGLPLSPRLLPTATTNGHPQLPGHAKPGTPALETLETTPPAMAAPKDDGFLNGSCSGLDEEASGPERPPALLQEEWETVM
N-terminal Xaa-Pro-Lys N-methyltransferase 1 (Homo sapiens), sequence (Q9BV86 whole entry, looked up): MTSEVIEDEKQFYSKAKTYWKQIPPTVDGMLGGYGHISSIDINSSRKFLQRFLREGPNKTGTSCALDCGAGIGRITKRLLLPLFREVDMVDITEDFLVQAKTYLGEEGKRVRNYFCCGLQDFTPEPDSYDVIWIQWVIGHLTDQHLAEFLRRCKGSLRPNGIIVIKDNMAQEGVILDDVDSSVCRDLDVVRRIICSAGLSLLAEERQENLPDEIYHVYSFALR

c1ccc(C(NCCNC(c2ccccc2)c2ccccc2)c2ccccc2)cc1
inactive: [1] | [2] | [3] | [4] | [5] | [6] | [7]

CCCCC[C@H](CC(=O)NO)C(=O)N[C@H](C(=O)N1CCC[C@H]1CO)C(C)C
inactive: [1] | [2] | [3] | [4] | [5] | [6]

C=CCN1CCc2c(cc(O)c(O)c2Br)[C@@H](c2ccccc2)C1
active: [6] 35.5 µM | [7] 18.9 µM | [10] 8.91 µM | [12] 11.7 µM
not listed: [13] | [14]
inactive: all other assays above

C[C@](Cc1ccc(O)c(O)c1)(NN)C(=O)O
active: [6] 39.8 µM
inactive: [1] | [2] | [3] | [4] | [5]

Nn1nnc2ccccc21
inactive: [1] | [2] | [3] | [4] | [5] | [6] | [7]

CCCCCCCCCCCCCCC[C@H](O)[C@H](N)CO
inactive: [1] | [2] | [3] | [4] | [5] | [6]

NOCC(=O)O
inactive: [1] | [2] | [3] | [4] | [5] | [6] | [7]

O=c1oc(Cl)c(Cl)c2ccccc12
inactive: [1] | [2] | [3] | [4] | [5] | [7]
active: [6] 50.1 µM

C=CCN1CCc2cc(O)c(O)cc2C(c2ccccc2)C1 (configuration not stated)
inactive: [1] | [2] | [3] | [4] | [5]
active: [6] 35.5 µM

COc1cc2c(CCNC(C)=O)c[nH]c2cc1O
active: [7] 26.7 µM
not listed: [10] | [14]
inactive: all other assays above

CCCc1c(-c2ccc(O)cc2)nn(-c2ccc(O)cc2)c1-c1ccc(O)cc1
inactive: [1] | [2] | [3] | [4] | [5] | [6]

CCCCCC(O)CCCC(=O)O (configuration not stated)
inactive: [1] | [2] | [3] | [4] | [5] | [6] | [7] | [14]

CCCCCCCCCCCCCCSCC(=O)O
inactive: [1] | [2] | [3] | [4] | [5] | [6]

Oc1cc(O)c2c(c1)O[C@H](c1ccc(O)c(O)c1)[C@@H](O)C2
active: [6] 44.7 µM
inactive: [1] | [2] | [3] | [4] | [5]

CC(N)(Cc1ccc(O)c(O)c1)C(=O)O (configuration not stated)
inactive: [1] | [2] | [3] | [4] | [5] | [7]
active: [6] 56.2 µM

c1ccc(C2CN3CCSC3=N2)cc1 (configuration not stated)
inactive: [1] | [2] | [3] | [4] | [5] | [6] | [7]

C=CCN1CCc2c(cc(O)c(O)c2Cl)C(c2ccccc2)C1 (configuration not stated)
active: [6] 20 µM | [7] 18.9 µM
inactive: [1] | [2] | [3] | [4] | [5]

O=C(O)c1cc(=O)cc(C(=O)O)[nH]1
inactive: [1] | [2] | [3] | [4] | [5] | [6] | [7]

COc1cc(N)c(Cl)cc1C(=O)OCCN1CCCCC1
inactive: [1] | [2] | [3] | [4] | [5] | [6] | [7]

NC(=O)c1cc[n+](CC2=C(C(=O)O)N3C(=O)[C@@H](NC(=O)[C@@H](c4ccccc4)S(=O)(=O)[O-])[C@H]3SC2)cc1
inactive: [1] | [2] | [3] | [4] | [5] | [6]

CC(=O)SC1CC2=CC(=O)CC[C@]2(C)C2CC[C@@]3(C)C(CC[C@@]34CCC(=O)O4)C12 (some centres not stated)
inactive: [1] | [2] | [3] | [4] | [5] | [6] | [7]

O=C(O)c1cc2cc(F)ccc2[nH]1
inactive: [1] | [2] | [3] | [4] | [5]
active: [6] 56.2 µM | [7] 26.7 µM

Cc1cc2c(cc1Cl)N(C(=O)Nc1ccnc3ccccc13)CC2
inactive: [1] | [2] | [3] | [4] | [5] | [6] | [7]

Cc1cccc(C2CN(C)CCc3c2cc(O)c(O)c3Cl)c1 (configuration not stated)
inactive: [1] | [2] | [3] | [4] | [5] | [7]
active: [6] 56.2 µM

CC(=O)C(C)=O
inactive: [1] | [2] | [3] | [4] | [5] | [6] | [7]

NC1CCN(O)C1=O (configuration not stated)
inactive: [1] | [2] | [3] | [4] | [5] | [6] | [7]

CC(=O)N[C@@H](Cc1c[nH]c2ccccc12)C(=O)OCc1cc(C(F)(F)F)cc(C(F)(F)F)c1
inactive: [1] | [2] | [3] | [4] | [5] | [6] | [7] | [14]

CC(C)[C@@H]1CC[C@@H](C)C[C@@H]1P(=O)(c1ccccc1)c1ccccc1
inactive: [1] | [2] | [3] | [4] | [5] | [6] | [7]

CC(C)C[C@H](NC(=O)C1OC1C(=O)O)C(=O)NCCCCN=C(N)N (some centres not stated)
inactive: [1] | [2] | [3] | [4] | [5] | [6] | [7]
